A short description of test [1]: stimulators of nuclear beta-catenin in C2C12, primary screen, imaging, WNT3A-conditioned medium, mouse C2C12, NPC library (AID 1117326; in the data active = nuclear beta-catenin stimulation mostly above about 4.2%, no sharp cut-off; inactive = mostly below about 10%). The settings on record: stronger effect = higher value.
The nature of test [2]: stimulators of insulin release from INS-1E, primary screen, cell-based, 5 mM glucose, NPC library (AID 1117329;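 active = compound raises insulin release from rat beta cells at 5 mM glucose, no numeric limit stated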). The settings on record: rat INS-1E insulin secretion, at 10 µM, stronger effect = higher value.
The nature of test [3]: growth inhibition of GSK3B-pretreated HCT116 cells – cell-based, CellTiter-Glo, 0.2 to 20 µM (AID 1117336;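 active = compounds lowering colon cancer cell viability after pretreatment blocking the GSK3B kinase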). The following applies: HCT116 viability after GSK3B inhibitor, at 20 µM, stronger effect = higher value. Background: In ATP-based viability assays light output follows the ATP content of the culture.
Test [4] can be described thus: inhibition of endothelial tube formation, primary screen, imaging, VEGF stimulated, CD31 staining, tube area, NPC library (AID 1117340;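 active = compound that reduces growth-factor-driven endothelial tube area in a mixed cell culture, no cutoff stated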). The following applies: VEGF-stimulated ADSC/ECFC co-culture, at 10 µM, stronger effect = higher value.
Test [5] is described as follows: glucagon-like peptide 1 release enhancers, primary assay, NCI-H716 cell line, NPC library (AID 1117341;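 active = compound raises GLP1 secretion from the human gut endocrine cells, with no numeric limit stated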). The settings on record: NCI-H716 cells, at 10 µM, stronger effect = higher value.
A short description of test [6]: HCT116 colon cancer cell growth inhibition, primary screen, CellTiter-Glo luminescence, NPC library (AID 1117342;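 active = compounds that lower survival of HCT116 colon cancer cells in the luminescence readout, no numeric limit stated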). The following applies: at 20 µM (top of the series).
The nature of test [7]: CellTiter-Glo luminescent readout of SW480 viability loss, NPC library primary (AID 1117343;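 active = compounds that lower viability of the colon cancer cells in the luminescence readout, with no numeric limit stated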). The settings on record: CellTiter-Glo luminescence; at 20 µM (top of the series).
A short description of test [8]: decreased DLD-1 cellular survival, CellTiter-Glo luminescent readout, NPC compound collection, primary HTS (AID 1117346;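 active = compounds that lower survival of DLD-1 colon cancer cells in the luminescence readout, no cutoff given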). The settings on record: DLD-1 viability, CellTiter-Glo luminescence; at 20 µM (top of the series).
Test [9] has as its target 6-phosphogluconate dehydrogenase, decarboxylating (Homo sapiens) (UniProt P52209). The test can be described thus: 6PGD enzyme inhibitors, primary screen, biochemical, human, recombinant enzyme, NADPH absorbance (AID 1159550;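 active = at least 20% inhibition of 6-phosphogluconate dehydrogenase activity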). The following applies: recombinant 6PGD, NADPH absorbance 341 nm; at 10 µM; stronger effect = higher value.
Test [10] can be described thus: sensitizers of A549 cells to miR-34 induction, primary screen, imaging, A549 dox-inducible miR-34, nuclei and caspase counts (AID 1347080;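 active = compounds whose cell count with miR-34 switched on is under 0.7 times the count with it off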). The settings on record: A549 miR-34 inducible, Hoechst nuclei count, 48 h.
Test [11] in a line: survival rescue of mitochondrial mutant cells in low glucose, primary screen, MELAS cybrids, Rieske KO mouse fibroblasts, CellTiter-Glo (AID 1508586;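 active = mean z-score across replicates of 1.96 or higher in either the MELAS or the Rieske mutant cell line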;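 note: z relative to plate mean and SD of compound and empty wells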).
For test [12], the target named is NAD(+) hydrolase SARM1 (Homo sapiens) (UniProt Q6SZW1). The test can be described thus: SARM1 TIR NADase inhibitors, cell lysate, NAD-Glo luminescence (AID 1508614;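 active = compound whose remaining NAD level is above about 45 nM, limit read from the data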;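 note: higher remaining NAD means stronger inhibition of SARM1 NADase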). The settings on record: SAM-TIR HEK293T lysate NADase, at 1 µM, stronger effect = higher value.
Sequence of NAD(+) hydrolase SARM1 (Homo sapiens) (Q6SZW1 whole entry, looked up, the tested form may be a part): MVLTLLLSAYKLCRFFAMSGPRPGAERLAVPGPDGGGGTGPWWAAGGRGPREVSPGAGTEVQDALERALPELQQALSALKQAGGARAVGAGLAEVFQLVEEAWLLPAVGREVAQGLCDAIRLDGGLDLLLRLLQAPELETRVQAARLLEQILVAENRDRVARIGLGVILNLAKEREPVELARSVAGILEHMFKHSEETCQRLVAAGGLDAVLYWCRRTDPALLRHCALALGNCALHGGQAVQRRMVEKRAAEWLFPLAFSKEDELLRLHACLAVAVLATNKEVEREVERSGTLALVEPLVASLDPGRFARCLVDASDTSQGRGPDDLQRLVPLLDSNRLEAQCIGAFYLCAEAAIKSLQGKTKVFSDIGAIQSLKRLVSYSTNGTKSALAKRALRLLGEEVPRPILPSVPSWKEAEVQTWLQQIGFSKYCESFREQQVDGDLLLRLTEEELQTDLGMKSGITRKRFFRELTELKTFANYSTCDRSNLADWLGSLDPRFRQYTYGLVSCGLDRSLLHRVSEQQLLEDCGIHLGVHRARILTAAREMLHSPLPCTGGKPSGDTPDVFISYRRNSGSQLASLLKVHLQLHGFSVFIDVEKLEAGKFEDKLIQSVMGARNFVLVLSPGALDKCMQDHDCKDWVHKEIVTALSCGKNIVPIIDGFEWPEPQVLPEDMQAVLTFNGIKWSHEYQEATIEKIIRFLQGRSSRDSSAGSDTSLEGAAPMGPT
Test [13] has as its target Mitogen-activated protein kinase 7 (Homo sapiens) (UniProt Q13164). The test can be described thus: ERK5 transactivation activators in reporter cells, primary screen, cell-based, HTS (AID 1508626;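 active = luciferase signal above three times the same-plate solvent-only control wells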;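 note: luciferase driven by Gal4-ERK5 fusion binding five Gal4 sites before minimal TATA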). The following applies: HeLa Gal4-ERK5 transactivation, 18 h, at 5 µM, stronger effect = higher value.
The next test relates to F380Y. The test can be described thus: modulators of BK channel variants, profiling panel, selectivity assay, cell-based, U2OS BacMam, thallium flux, beta subunits (AID 1259406).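 Note: initial slope of Thallos dye fluorescence rise after thallium is added; log ratio against the mean of 0.3% DMSO vehicle wells on the same plate.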 The following applies: at 30 µM.
The next test deals with F380Y/beta2Delta. The description is as above. The following applies: at 30 µM.
Test [14] concerns the target Calcium-activated potassium channel subunit alpha-1 (Homo sapiens) + Leucine-rich repeat-containing protein 26 (Homo sapiens) (UniProt Q12791+Q2I0M4). Described as above. The following applies: F380Y/Slo1WT/gamma1, at 30 µM.
The next test deals with R275C. The test is described as above. The following applies: at 30 µM.
The subject of a further test is R275C/beta1. The description is as above. The settings on record: at 30 µM.
A further test relates to R275C/beta2Delta. The test is described as above. The settings on record: at 30 µM.
Test [15] can be described thus: differential killing of epithelial or mesenchymal cells, primary screen, imaging, PC-3E GFP, TEM4-18 mCherry, co-culture (AID 1345086;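 active = compounds killing one labelled cell type while sparing the other, by normalised counts and ratio limits, not self-fluorescent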;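 note: cells exposed to compound for 72 h before imaging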;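 for red/green cell ratio (normalised): normalised mesenchymal count divided by normalised epithelial count so high means epithelial killing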). The settings on record: imaging cell counts, at 1 µM.
Where [16] appears, read: stronger effect = lower value, cell number ratio, induced over uninduced.
The mark [17] stands for this setting: measured here: relative caspase fold change +Dox/-Dox.
Where [18] appears, read: measured here: total cells with miR-34 induction, stronger effect = lower value.
The mark [19] stands for this setting: measured here: total cells without miR-34 induction.
Setting [20] is: MELAS cybrid survival, CellTiter-Glo 48 h, stronger effect = higher value.
Where [21] appears, read: Rieske KO mouse fibroblast survival, CellTiter-Glo 72 h.

The structures appear in SMILES notation. “And” between values parts separate entries of the source, which are not always exact repeats. Identical values can stand only once. The source made the active and inactive calls.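 Rule for the calls, unless noted: active = thallium flux through the channel raised or lowered by more than 3 SD from vehicle-only wells, actives on both sides; inactive = the rest.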

We go through 3 compounds from PubChem BioAssay.

Sequence of Mitogen-activated protein kinase 7 (Homo sapiens) (Q13164 whole entry, looked up, the tested form may be a part): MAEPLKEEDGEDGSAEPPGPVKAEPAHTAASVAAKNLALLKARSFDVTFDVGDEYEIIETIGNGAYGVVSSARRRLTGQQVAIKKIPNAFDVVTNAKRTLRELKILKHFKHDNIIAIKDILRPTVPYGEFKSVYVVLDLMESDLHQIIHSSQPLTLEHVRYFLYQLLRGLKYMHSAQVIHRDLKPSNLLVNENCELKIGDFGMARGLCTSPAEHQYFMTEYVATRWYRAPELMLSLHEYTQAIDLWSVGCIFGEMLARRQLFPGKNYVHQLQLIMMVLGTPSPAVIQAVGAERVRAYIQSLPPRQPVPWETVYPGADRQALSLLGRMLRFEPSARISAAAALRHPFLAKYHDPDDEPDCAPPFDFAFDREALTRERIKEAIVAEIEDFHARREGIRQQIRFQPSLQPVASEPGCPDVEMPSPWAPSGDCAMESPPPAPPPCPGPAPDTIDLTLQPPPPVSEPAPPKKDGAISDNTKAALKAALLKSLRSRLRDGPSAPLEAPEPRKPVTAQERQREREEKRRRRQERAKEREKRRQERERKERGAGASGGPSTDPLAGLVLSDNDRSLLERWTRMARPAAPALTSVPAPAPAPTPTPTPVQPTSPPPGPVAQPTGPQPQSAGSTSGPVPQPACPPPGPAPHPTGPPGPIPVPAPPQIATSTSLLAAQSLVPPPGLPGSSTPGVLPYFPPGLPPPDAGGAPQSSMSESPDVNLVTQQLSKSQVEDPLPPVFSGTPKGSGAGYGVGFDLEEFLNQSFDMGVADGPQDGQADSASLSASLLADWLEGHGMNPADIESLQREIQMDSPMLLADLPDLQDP
Sequence of 6-phosphogluconate dehydrogenase, decarboxylating (Homo sapiens) (P52209 whole entry, looked up): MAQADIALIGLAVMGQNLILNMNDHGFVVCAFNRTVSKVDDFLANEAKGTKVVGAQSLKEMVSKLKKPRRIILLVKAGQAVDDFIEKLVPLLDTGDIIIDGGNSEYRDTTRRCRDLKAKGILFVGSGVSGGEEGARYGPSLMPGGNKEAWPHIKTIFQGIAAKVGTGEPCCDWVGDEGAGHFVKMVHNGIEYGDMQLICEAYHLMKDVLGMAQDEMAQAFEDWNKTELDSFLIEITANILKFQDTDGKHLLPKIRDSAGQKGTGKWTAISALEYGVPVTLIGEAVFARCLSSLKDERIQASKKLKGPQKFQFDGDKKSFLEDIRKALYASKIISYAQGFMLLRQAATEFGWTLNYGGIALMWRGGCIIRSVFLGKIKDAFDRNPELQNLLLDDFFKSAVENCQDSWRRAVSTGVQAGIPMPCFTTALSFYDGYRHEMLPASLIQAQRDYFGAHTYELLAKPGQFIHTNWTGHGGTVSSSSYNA
Sequence of Calcium-activated potassium channel subunit alpha-1 (Homo sapiens) + Leucine-rich repeat-containing protein 26 (Homo sapiens) (Q2I0M4 whole entry, looked up, one chain of several): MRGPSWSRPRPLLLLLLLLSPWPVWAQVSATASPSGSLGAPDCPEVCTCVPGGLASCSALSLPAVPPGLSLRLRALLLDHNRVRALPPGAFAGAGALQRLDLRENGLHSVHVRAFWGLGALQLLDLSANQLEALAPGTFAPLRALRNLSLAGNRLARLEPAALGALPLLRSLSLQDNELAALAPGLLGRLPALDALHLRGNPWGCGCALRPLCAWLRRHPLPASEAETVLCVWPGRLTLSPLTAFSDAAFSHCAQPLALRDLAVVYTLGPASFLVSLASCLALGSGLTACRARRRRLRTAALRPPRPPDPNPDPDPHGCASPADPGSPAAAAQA

The term inhibition denotes the change of the read-out against control, counted positive when it falls. `CCC(=O)O[C@]1(C(=O)CCl)[C@@H](C)C[C@H]2[C@@H]3CCC4=CC(=O)C=C[C@]4(C)[C@@]3(F)[C@@H](O)C[C@@]21C`: the nuclear beta-catenin stimulation is 4.4% (inactive) in test [1] (at 10 µM) and 3.8% in [1] (stimulation, at 2 µM). In addition, the insulin secretion stimulation in [2] was 8.3% (inactive). Besides, the viability decrease in test [3] was -89.8% (inactive). For the same compound, the tube area decrease in test [4] is 9.1% (inactive). For the same compound, the GLP1 secretion stimulation in [5] is 2.1% (inactive). Besides, in test [6], the inhibition of viability was 2.9% (inactive). Also, the viability decrease (inhibition) in test [7] is 41% (inactive); in [8], 15.6% (inactive). In addition, in test [9], the inhibition was 3.17% (inactive). The fold change in [10] (setting [16]) is 1.05 (inactive) and 0.839 (inactive); in test [10] (setting [17]), 2.64 and 1.67. The cell count in [10] (setting [18]) was 6300 and 6140; in [10] (setting [19]) it was 6030 and 7320. Moreover, the z-score was 0.507 (inactive) and -0.252 (inactive) in test [11] (setting [20]); 1.67 and 0.844 in test [11] (setting [21]). For the same compound, the remaining NAD in [12] was 10 nM (inactive). Further, in [13], the luciferase signal was 84 AU (inactive). For the same compound, the log fold change Tl+ flux with F380Y is 0.112 (active); with F380Y/beta2Delta, 0.293 (active); in test [14], 0.157 (active); with R275C it was -0.00176 (inactive); with R275C/beta1, 0.13 (active); in the test on R275C/beta2Delta, 0.172 (active).

As to `CN1CCN(CCCN2c3ccccc3Sc3ccc(C(F)(F)F)cc32)CC1`, the nuclear beta-catenin stimulation in test [1] (at 10 µM) was 32.2% (inactive); in test [1] (stimulation, at 2 µM) it was 0.2%. For the same compound, in test [2], the insulin secretion stimulation is 6.1% (inactive). Moreover, the viability decrease in test [3] was 110% (active). Further, the tube area decrease in [4] was 106% (active). In addition, in test [5], the GLP1 secretion stimulation was 28.8% (active). In addition, the inhibition of viability in [6] is 112% (active). In addition, the viability decrease (inhibition) is 132% (active) in test [7] and 99.8% (active) in test [8]. Further, the inhibition in test [9] was 8.36% (inactive). For the same compound, the red/green cell ratio (normalised) in test [15] (actives lie on both sides, counts scaled to control wells, 1 = unselective) is 0.91 (inactive). The normalised cell number in [15] (measured here: epithelial PC-3E GFP cell survival) stood at 1; in test [15] (measured here: mesenchymal TEM4-18 mCherry cell survival), 0.91. In addition, the z-score in test [11] (setting [20]) was -0.198 (inactive) and -1.6 (inactive) and 0.134 (inactive); in [11] (setting [21]), -0.246 and 0.0911 and -0.232. For the same compound, the remaining NAD in test [12] was 10 nM (inactive). Also, the luciferase signal in test [13] was 52 AU (inactive). In addition, the log fold change Tl+ flux is 0.0849 (inactive) in the test with F380Y; 0.0861 (active) in the test on F380Y/beta2Delta; 0.0472 (inactive) in test [14]; -0.157 (active) in the test on R275C; 0.287 (active) in the test on R275C/beta1; -0.0448 (inactive) in the test with R275C/beta2Delta.

With `CC(=O)OCC(=O)[C@@]1(O)CC[C@H]2[C@@H]3CCC4=CC(=O)CC[C@]4(C)[C@H]3C(=O)C[C@@]21C`, the nuclear beta-catenin stimulation in test [1] (at 10 µM) was 1.3% (inactive); in test [1] (stimulation, at 2 µM) it was 0.9%. Also, in [2], the insulin secretion stimulation is 2.1% (inactive). In test [3], the viability decrease was 3.8% (inactive). For the same compound, the tube area decrease in test [4] was -2.1% (inactive). Besides, the GLP1 secretion stimulation in [5] was 7% (inactive). In addition, the inhibition of viability in test [6] is -5.5% (inactive). Further, the viability decrease (inhibition) in test [7] is -2.6% (inactive); in test [8], -11.3% (inactive). Moreover, the inhibition in test [9] is -3.27% (inactive). For the same compound, the fold change in test [10] (setting [16]) was 0.993 (inactive) and 0.93 (inactive); in test [10] (setting [17]), 1.87 and 1.55. Further, the cell count in test [10] (setting [18]) was 10600 and 10400; in test [10] (setting [19]), 10700 and 11200. In test [12], the remaining NAD is 10 nM (inactive). The luciferase signal in test [13] is 28 AU (inactive). Moreover, the log fold change Tl+ flux was -0.00173 (inactive) in the test with F380Y; -0.0255 (inactive) in the test with F380Y/beta2Delta; -0.0083 (inactive) in test [14]; 0.0275 (inactive) with R275C; -0.0466 (inactive) in the test with R275C/beta1; -0.00407 (inactive) in the test with R275C/beta2Delta.
